# About 1,300 (0.5%) of roughly 260,000 compounds were called active. The full list was thinned out, with actives kept by preference. A number with no mark means an inactive call.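 The calls were made as follows: active = percent inhibition above 40 after rounding to a whole number; inactive = the rest.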
# Target: Prostaglandin E2 receptor EP2 subtype (Homo sapiens) (UniProt P43116)
# Experiment: human EP2 receptor antagonists, primary screen, TR-FRET cAMP, C6 glioma cells (AID 1422);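 also: rat C6 glioma host cells with rolipram phosphodiesterase inhibitor present; the protocol text gives 20 µM as final concentration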
# Settings: C6 glioma cells expressing human EP2, cAMP TR-FRET, at 25 µM, active compounds read high; cells stimulated with saturating PGE2 unless noted
# Chain of Prostaglandin E2 receptor EP2 subtype (Homo sapiens) (P43116 whole entry, looked up): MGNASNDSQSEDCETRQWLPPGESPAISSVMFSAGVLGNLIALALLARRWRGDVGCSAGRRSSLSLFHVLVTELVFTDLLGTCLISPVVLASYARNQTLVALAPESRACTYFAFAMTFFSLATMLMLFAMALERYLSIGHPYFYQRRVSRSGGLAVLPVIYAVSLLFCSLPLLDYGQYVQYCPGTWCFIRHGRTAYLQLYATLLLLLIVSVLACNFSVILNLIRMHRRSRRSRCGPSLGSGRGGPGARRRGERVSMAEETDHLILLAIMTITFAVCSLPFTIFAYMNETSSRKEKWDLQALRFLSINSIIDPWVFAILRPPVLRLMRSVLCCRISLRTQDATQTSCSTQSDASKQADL
row,SMILES,inhibition
1,CC(=O)O[C@H]1CC[C@@]2(C)[C@@H](CC[C@H]3[C@H]2CC(=O)[C@]2(C)[C@@H]3C[C@@H](N3CC3)[C@H]2C(C)=O)C1,44% (active)
2,Cc1nc(-c2ccc(F)cc2)c(CC(=O)N(CCN(C)C)C2CCCCC2)s1,2.82%
3,C=C1C2CC[C@@]3(C)[C@H](c4ccoc4)OC(=O)C[C@]13O[C@H]1CC(=O)C(C)(C)[C@H](C(OC(C)=O)C(=O)OC)[C@@]21C (stereo not given in full),14.4%
4,CCn1cc(C(=O)c2ccco2)c2ccccc21,1.27%
5,O=C1C[C@@H]2OCC=C3CN4CC[C@]56c7ccccc7N1[C@H]5[C@H]2[C@H]3C[C@H]46 (tested in a mixture with another compound),43.4% (active)
6,CC[C@@](O)(C(=O)O)c1cc2n(c(=O)c1CO)Cc1cc3ccccc3nc1-2,47.7% (active)
7,Fc1ccc2c(c1)nnn2C1CCN(Cc2nnnn2C2CCCC2)CC1,8.46%
8,c1ccc2[nH]c(C3CCNCC3)nc2c1,6.74%
9,C=CCc1cc(CN2C3CCC2CC(O)(c2nccn2C)C3)cc(OC)c1O (stereo not given),10.4%
10,COc1ccccc1CN(CCN(C)C)C(=O)Cc1nn(C)c(=O)c2ccccc12,8.64%
11,COc1cc(CN2C3CCC2CC(O)(c2ccccc2F)C3)ccc1OC(C)C (stereo not given),6.07%
12,COc1ccc(C2=NCC(=O)N(Cc3cccnc3)c3sc4c(c32)CCCC4)cc1,7.58%
13,COc1cc([C@@H]2c3cc4c(cc3[C@H](OC(C)=O)[C@H]3COC(=O)[C@H]23)OCO4)cc(OC)c1OC,14.4%
14,CC(=O)O[C@H]1CC[C@@]2(C)C(=CCC3C2CC[C@]2(C)C(=O)CCC32)C1 (stereo not given in full),13.5% [setting not given]
15,Cc1ccc(C(C)N2CCNCC2)c(C)c1 (stereo not given),5.45%

# Source: PubChem BioAssay AID1422 (Emory University Molecular Libraries Screening Center, 2008)
